Structures can show the parent of a compound that is named as a salt.
Tests used:
Details in all cases: treatment time: 24 h
[1] = system: A549-ACTB-RAB5A; assay: lowest phenotypically active concentration; higher = less potent
Outline: (§1)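 Fifteen gene-edited A549, HepG2 and WPMY1 reporter lines (BFP segmentation plus GFP and RFP/FusionRed markers) were treated at 0.3, 1, 3 or 9 µM for 24 h, four wells each, then imaged live. Live-cell features per well were normalised to DMSO control wells. Deviation required ≥3 of 4 wells beyond the 95th percentile of DMSO Euclidean distances, and reproducibility required median replicate Pearson correlation above the 95th percentile of non-replicates. Phenotypic activity needed both criteria.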

[2] = system: A549-CANX-COX4; assay: as above
Outline: as §1

[3] = system: A549-GM130-SQSTM1; assay: as above
Outline: as §1

[4] = system: A549-TP53BP1-CLTA; assay: as above
Outline: as §1

[5] = system: A549-TUBA1B-RELA; assay: as above
Outline: as §1

[6] = system: A549-ACTB-RAB5A; assay: phenotypically active (imaging signature differs from DMSO and reproducible) at any of 0.3-9 uM (binary (1 = active, 0 = inactive)); higher = active
Outline: as §1

[7] = system: A549-CANX-COX4; assay: as above
Outline: as §1

[8] = system: A549-GM130-SQSTM1; assay: as above
Outline: as §1

[9] = system: A549-TP53BP1-CLTA; assay: as above
Outline: as §1

[10] = system: A549-TUBA1B-RELA; assay: as above
Outline: as §1

[11] = system: HepG2-ACTB-RAB5A; assay: as above
Outline: as §1

[12] = system: HepG2-CANX-COX4; assay: as above
Outline: as §1

[13] = system: HepG2-GM130-SQSTM1; assay: as above
Outline: as §1

[14] = system: HepG2-TP53BP1-CLTA; assay: as above
Outline: as §1

[15] = system: HepG2-TUBA1B-RELA; assay: as above
Outline: as §1

[16] = system: WPMY1-ACTB-RAB5A; assay: as above
Outline: as §1

[17] = system: WPMY1-CANX-COX4; assay: as above
Outline: as §1

[18] = system: WPMY1-GM130-SQSTM1; assay: as above
Outline: as §1

[19] = system: WPMY1-TP53BP1-CLTA; assay: as above
Outline: as §1

[20] = system: WPMY1-TUBA1B-RELA; assay: as above
Outline: as §1

Structure (SMILES)	lowest phenotypically active concentration [1] [µM]	lowest phenotypically active concentration [2] [µM]	lowest phenotypically active concentration [3] [µM]	lowest phenotypically active concentration [4] [µM]	lowest phenotypically active concentration [5] [µM]	phenotypically active [6]	phenotypically active [7]	phenotypically active [8]	phenotypically active [9]	phenotypically active [10]	phenotypically active [11]	phenotypically active [12]	phenotypically active [13]	phenotypically active [14]	phenotypically active [15]	phenotypically active [16]	phenotypically active [17]	phenotypically active [18]	phenotypically active [19]	phenotypically active [20]
CC1(C)O[C@@H]2C[C@H]3[C@@H]4C[C@H](F)C5=CC(=O)CC[C@]5(C)[C@H]4[C@@H](O)C[C@]3(C)[C@]2(C(=O)CO)O1 [flurandrenolide]	≤ 0.3	≤ 0.3	≤ 0.3	≤ 0.3	≤ 0.3	1 (active)	1 (active)	1 (active)	1 (active)	1 (active)	0 (inactive)	0 (inactive)	0 (inactive)	0 (inactive)	0 (inactive)	0 (inactive)	0 (inactive)	0 (inactive)	0 (inactive)	0 (inactive)
CC(=O)OCC(=O)[C@@]12OC3(CCCC3)O[C@@H]1C[C@H]1[C@@H]3CCC4=CC(=O)C=C[C@]4(C)[C@@]3(F)[C@@H](O)C[C@@]12C [amcinonide]	≤ 0.3	≤ 0.3	≤ 0.3	≤ 0.3	≤ 0.3	1 (active)	1 (active)	1 (active)	1 (active)	1 (active)	0 (inactive)	0 (inactive)	0 (inactive)	0 (inactive)	0 (inactive)	0 (inactive)	0 (inactive)	0 (inactive)	0 (inactive)	0 (inactive)
C[C@]12CCC(=O)C=C1CC[C@@H]1[C@@H]2[C@@H](O)C[C@@]2(C)[C@H]1CC[C@]2(O)C(=O)CO [hydrocortisone]	≤ 0.3	≤ 0.3	≤ 0.3	≤ 0.3	≤ 0.3	1 (active)	1 (active)	1 (active)	1 (active)	1 (active)	0 (inactive)	0 (inactive)	0 (inactive)	0 (inactive)	0 (inactive)	0 (inactive)	0 (inactive)	0 (inactive)	0 (inactive)	0 (inactive)
C[C@@H]1C[C@H]2[C@@H]3C[C@H](F)C4=CC(=O)C=C[C@]4(C)[C@@]3(F)[C@@H](O)C[C@]2(C)[C@@]1(O)C(=O)COC(=O)C(C)(C)C [flumethasone pivalate]	≤ 0.3	≤ 0.3	≤ 0.3	≤ 0.3	≤ 0.3	1 (active)	1 (active)	1 (active)	1 (active)	1 (active)	0 (inactive)	0 (inactive)	0 (inactive)	0 (inactive)	0 (inactive)	0 (inactive)	0 (inactive)	0 (inactive)	0 (inactive)	0 (inactive)
Cc1ccc(NC(=O)c2ccc(CN3CCN(C)CC3)cc2)cc1Nc1nc(-c2cccnc2)cs1 [masitinib]	3	9	3	9	3	1 (active)	1 (active)	1 (active)	1 (active)	1 (active)	1 (active)	1 (active)	1 (active)	1 (active)	1 (active)	1 (active)	1 (active)	1 (active)	1 (active)	1 (active)
CC(C)[N+](C)(CCOC(=O)C1c2ccccc2Oc2ccccc21)C(C)C [propantheline]	–	–	–	–	–	0 (inactive)	0 (inactive)	0 (inactive)	0 (inactive)	0 (inactive)	0 (inactive)	0 (inactive)	0 (inactive)	0 (inactive)	0 (inactive)	0 (inactive)	0 (inactive)	0 (inactive)	0 (inactive)	0 (inactive)
CCCc1nn(C)c2c(=O)[nH]c(-c3cc(S(=O)(=O)N4CCN(C)CC4)ccc3OCC)nc12 [Sildenafil citrate]	–	–	–	–	–	0 (inactive)	0 (inactive)	0 (inactive)	0 (inactive)	0 (inactive)	0 (inactive)	0 (inactive)	0 (inactive)	0 (inactive)	0 (inactive)	0 (inactive)	0 (inactive)	0 (inactive)	0 (inactive)	0 (inactive)
CN(C)CCOC(c1ccc(Cl)cc1)c1ccccn1 (stereo unspecified) [carbinoxamine]	–	–	–	–	–	0 (inactive)	0 (inactive)	0 (inactive)	0 (inactive)	0 (inactive)	0 (inactive)	0 (inactive)	0 (inactive)	0 (inactive)	0 (inactive)	0 (inactive)	0 (inactive)	0 (inactive)	0 (inactive)	0 (inactive)
CCCC(=O)O[C@]1(C(=O)COC(C)=O)CC[C@H]2[C@@H]3C[C@H](F)C4=CC(=O)C=C[C@]4(C)[C@@]3(F)[C@@H](O)C[C@@]21C [difluprednate]	≤ 0.3	≤ 0.3	≤ 0.3	≤ 0.3	≤ 0.3	1 (active)	1 (active)	1 (active)	1 (active)	1 (active)	0 (inactive)	0 (inactive)	0 (inactive)	0 (inactive)	0 (inactive)	0 (inactive)	0 (inactive)	0 (inactive)	0 (inactive)	0 (inactive)
C[C@H]1C[C@@H]2[C@H]([C@@H](O)C[C@@]3(C)[C@H]2CC[C@]3(O)C(=O)CO)[C@@]2(C)C=CC(=O)C=C12 [methylprednisolone]	≤ 0.3	≤ 0.3	≤ 0.3	≤ 0.3	≤ 0.3	1 (active)	1 (active)	1 (active)	1 (active)	1 (active)	0 (inactive)	0 (inactive)	0 (inactive)	0 (inactive)	0 (inactive)	0 (inactive)	0 (inactive)	0 (inactive)	0 (inactive)	0 (inactive)
COc1cc(N2CCC(O)CC2)ccc1Nc1cc(Nc2ccccc2S(=O)(=O)C(C)C)c2cc[nH]c2n1 [Mps1-IN-1 dihydrochloride]	9	9	9	9	9	1 (active)	1 (active)	1 (active)	1 (active)	1 (active)	1 (active)	1 (active)	1 (active)	1 (active)	1 (active)	1 (active)	1 (active)	1 (active)	1 (active)	0 (inactive)
C[C@@H]1O[C@@H](OC[C@H]2O[C@@H](Oc3c(-c4ccc(O)c(O)c4)oc4cc(O)cc(O)c4c3=O)[C@H](O)[C@@H](O)[C@@H]2O)[C@H](O)[C@H](O)[C@H]1O [Quercétine-3-rutinoside]	9	–	–	–	–	1 (active)	0 (inactive)	0 (inactive)	0 (inactive)	0 (inactive)	0 (inactive)	0 (inactive)	0 (inactive)	0 (inactive)	0 (inactive)	0 (inactive)	0 (inactive)	0 (inactive)	0 (inactive)	0 (inactive)
COc1cc2ncnc(Nc3ccc(O)c(Br)c3)c2cc1OC	1	3	3	1	3	1 (active)	1 (active)	1 (active)	1 (active)	1 (active)	1 (active)	1 (active)	1 (active)	1 (active)	1 (active)	1 (active)	1 (active)	1 (active)	1 (active)	0 (inactive)
COc1ccc2c(NC(=O)Nc3cccc(C(F)(F)F)n3)ccnc2c1	≤ 0.3	9	3	9	3	1 (active)	1 (active)	1 (active)	1 (active)	1 (active)	1 (active)	1 (active)	1 (active)	1 (active)	1 (active)	1 (active)	1 (active)	1 (active)	1 (active)	0 (inactive)
C[C@](N)(Cc1ccc(O)c(O)c1)C(=O)O [methyldopa]	–	–	–	–	–	0 (inactive)	0 (inactive)	0 (inactive)	0 (inactive)	0 (inactive)	0 (inactive)	0 (inactive)	0 (inactive)	0 (inactive)	0 (inactive)	0 (inactive)	0 (inactive)	0 (inactive)	0 (inactive)	0 (inactive)
NS(=O)(=O)Cc1noc2ccccc12 [zonisamide]	–	–	–	–	–	0 (inactive)	0 (inactive)	0 (inactive)	0 (inactive)	0 (inactive)	0 (inactive)	0 (inactive)	0 (inactive)	0 (inactive)	0 (inactive)	0 (inactive)	0 (inactive)	0 (inactive)	0 (inactive)	0 (inactive)
C#Cc1cccc(Nc2ncnc3cc(OCCOC)c(OCCOC)cc23)c1 [erlotinib]	≤ 0.3	3	3	1	1	1 (active)	1 (active)	1 (active)	1 (active)	1 (active)	1 (active)	1 (active)	1 (active)	1 (active)	1 (active)	0 (inactive)	0 (inactive)	0 (inactive)	0 (inactive)	0 (inactive)
CCCCCCCCCCCCCCCC(=O)C(F)(F)F	–	–	–	–	–	0 (inactive)	0 (inactive)	0 (inactive)	0 (inactive)	0 (inactive)	0 (inactive)	0 (inactive)	0 (inactive)	0 (inactive)	0 (inactive)	0 (inactive)	0 (inactive)	0 (inactive)	0 (inactive)	0 (inactive)
O=C1NC(=O)C(c2ccccc2[N+](=O)[O-])=C1Nc1ccc(O)c(Cl)c1	9	9	9	9	9	1 (active)	1 (active)	1 (active)	1 (active)	1 (active)	1 (active)	1 (active)	1 (active)	1 (active)	1 (active)	1 (active)	0 (inactive)	0 (inactive)	0 (inactive)	0 (inactive)
Fc1ccc(-c2c3cccc(C(F)(F)F)c3nn2Cc2ccc(F)cc2Cl)cc1	–	–	–	–	–	0 (inactive)	0 (inactive)	0 (inactive)	0 (inactive)	0 (inactive)	0 (inactive)	0 (inactive)	0 (inactive)	0 (inactive)	0 (inactive)	0 (inactive)	0 (inactive)	0 (inactive)	0 (inactive)	0 (inactive)
